PubChem BioAssay AID1347417 (National Center for Advancing Translational Sciences (NCATS), 2020)
Screen size: about 120,000 compounds; about 5,300 (4.4%) were called active. Roughly 22% stayed inconclusive and do not appear here. Calls come from the whole dose curve; as a rule, active = well fitted inhibition curve with a large enough effect; inconclusive = small, poorly fitted or top-dose-only effect; inactive = no such curve, though single readings can be large or run the other way. The entries come from a sample that favours actives as a whole.

experiment: qHTS Primary assay for Inhibitors of Plasmodium falciparum Dd2 growth in vitro; note: nearly all actives have a fitted effect of over 65% in size;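 for activity, negative = inhibition: plate controls were DMSO vehicle for no effect and reference drug for full effect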; details: P. falciparum Dd2 growth, SYBR Green, 72 h; series mostly up to 28.9 µM; activity, negative = inhibition: at the top concentration
Excerpt: Malaria, a parasitic disease spread to humans through the bite of a Plasmodium infected Anopheles mosquito, continues to be a global health burden affecting millions of people, with an estimated 228 million cases and 405,000 deaths in 2018. Concerns about safety and limitations of current antimalarial treatments strongly emphasize the need to develop new therapeutic options. The scarce number of chemotypes and validated drug targets with efficacy against the liver stage, have hindered development of new antimalarials. To address this, a chemoprophylactic drug discovery effort was conducted through a combined phenotypic high-throughput asexual blood stage and liver stage screen, providing a robust foundation to identify liver-stage active lead chemotypes. Compounds were initially screened against Plasmodium falciparum Dd2 strain parasites using a in vitro SYBRGreen-1 based 72 hr proliferation assay to identify novel chemotypes to advance to liver stage assays. NIH/NCATS Early Translation Branch Assay Submitter (PI): Anton Simeonov Ph.D.
Malaria-vivax Assay Protocol: PROTOCOL TABLE (as described by Inglese et al., 2007) SEQUENCE No. (e.g., 1, 2, 3, etc.); […] (e.g., Cells, Incubation, Reagent, etc.); VALUE; DESCRIPTION SEQUENCE, Parameter, Description 1; Reagent; 3 uL complete malaria growth medium, 1536 TC treated Black clear bottom plate 2; Controls; 23 nL positive control artesunate (300 nM final) to column 1; Neutral control DMSO to columns 2-4 3; Compound; 23 nL of compounds in dose response concentration (29 uM to 0.5 nM final) 4; Reagent; 5 uL malaria infected red blood cells (2.5% hematocrit final, 0.3% parasitemia 5; Time; 72 hours at 37C (5% O2, 5% CO2, 90% N2; 95% Rh) 6; Reagent; 2 uL lysis buffer/SYBRGreen-1, 25 sec shake immediately following dispense 7; Time; ~16 hours at 37C (5% O2, 5% CO2, 90% N2; 95% Rh) 8; Detector; EnVision (PerkinElmer) bottom read at 485/14nm excitation and 535/25 nm emission NOTES (numbers refer to sequence above): 1; Complete Malaria Growth Media: 1X RPMI-1640 w/L-glutamine, 5.5g/L Albumax II, 367 uM Hypoxanthine, 25 mM HEPES, 0.25% Sodium Bicarbonate, 35 uM Gentamicin sulfate 2; Controls were added using the Kalypsis Pintool (Wako USA) equipped with 1536 pinhead 3; Compounds were added in a 7-point, titration with a high final concentration of 29 uM by Pintool from seven inter-plate titrations of library plates and two DMSO control plates at the beginning and end (see Yasgar et al., 2008). 4; Red blood cells infected with Plasmodium falciparum Dd2 parasites were used. 6; Lysis buffer: 20 mM Tris-HCl, 10 mM EDTA, 0.16% Saponin, 1.6% Triton-X, 10X SYBR Green. REFERENCE: Inglese J, Shamu CE, Guy RK. 2007. Reporting data from high-throughput screening of small-molecule libraries. Nat Chem Biol. doi:10.1038/nchembio0807-438 Yasgar A, Shinn P, Jadhav A, Auld D, Michael S, Zheng W, Austin CP, Inglese J, Simeonov A. 2008. Compound Management for Quantitative High-Throughput Screening. J Lab Autom 13:79-89. doi:10.1016/j.jala.2007.12.004
Potency is the fitted concentration of half-maximal effect.

| Compound | activity, negative = inhibition | outcome | Potency |
| --- | --- | --- | --- |
| C[S+](=O)([O-])c1ccc(CC(=O)N2CC(CNC(=O)C3CC3)C3(C2)CN(c2ccccc2)C3)cc1 (stereo unspecified) | 18% (inactive) | – | – |
| CCC1(N2CCN(C(=O)c3ccc(C(F)(F)F)s3)CC2)CCN(C(=O)NC)C1 (stereo unspecified) | – | inactive | – |
| CCn1cc(-c2ccc(OC)cc2)cc1C(=O)N1CCC(C)CC1 | – | inactive | – |
| O=C(NC1CCCCCC1)c1ccc2c(c1)CC(=O)N2Cc1cccc(F)c1 | – | inactive | – |
| O=C1Nc2ccccc2CC12CCCN2Cc1ccccc1 (stereo unspecified) | – | – | 10 µM (active) |
| COc1ccc(Nc2ccc3c(n2)CN(Cc2ccccc2C)C(=O)CO3)cn1 | -2.87% [at 44.1 µM] (inactive) | – | – |
| Cc1ccc(F)cc1NC(=O)CCSc1nc(-c2ccco2)cc(C(F)(F)F)n1 | – | – | 0.794 µM (active) |
| O=C(c1nc2c(o1)CCN(Cc1ccccc1F)CC2)N1CCOCC1 | -19.4% [at 44.1 µM] (inactive) | – | – |
| COC(=O)c1scc(-c2ccc(C)cc2)c1S(=O)(=O)Nc1cc(Cl)c(OC)cc1OC | – | – | 8.91 µM (active) |
| COCCOCC(=O)N1CCC2(CC1)NCCc1c2[nH]c2ccccc12 | -26.8% (inactive) | – | – |
| CCC(C)N1CCN(C(=O)CCc2ccc3c(c2)CN(C(=O)C2CC2)CCO3)CC1 (stereo unspecified) | -3.36% (inactive) | – | – |
| COc1cccc(N2C(=O)NC(=NC3CCCCC3)C23CCN(CC2CC2)CC3)c1 | -3.09% (inactive) | – | – |
| N[C@H]1CCN2C(=O)c3cc(-c4ccc(F)cc4F)ccc3NC(=O)[C@H]12 | – | inactive [at 44.1 µM] | – |
| Cc1ccccc1NC1CCn2c(nc(C)c2C(=O)Nc2ccc(F)cc2)C1 (stereo unspecified) | -18.3% [at 44.1 µM] (inactive) | – | – |
| CCN1c2cc(C(=O)Nc3ccc(F)c(C)c3)ccc2C(=O)N2CCCCC21 (stereo unspecified) | -9.86% (inactive) | – | – |
| COCC(=O)NC1CCN(c2ccc(C)cc2)C1=O (stereo unspecified) | -4.4% (inactive) | – | – |
| O=C(c1cccc(Cl)c1)N1CCc2nc(C3CC3)nc(-c3ccc(Cl)cc3)c2C1 | – | inactive | – |
| O=C(c1cnccn1)N1CC2CC(C1)[C@H]1CCCC(=O)N1C2 (stereo partly specified) | – | inactive | – |
| CC(C)c1noc(-c2cccn3c(CNC(=O)c4ccc(C(C)(C)C)cc4)nnc23)n1 | -0.267% (inactive) | – | – |
| Cc1nc(N2CCC(NCCNc3ccncc3C)CC2)c2ccsc2n1 | – | – | 10 µM (active) |
| Cc1ccc(C2(O)CCN(C(=O)c3ccccc3-c3nn[nH]n3)CC2)nc1 | -10.1% (inactive) | – | – |
| CCNC(=O)c1c(C)oc2c1CN(C(=O)CCc1ccccc1)CC2 | – | inactive | – |
| COc1ccc([C@@H]2CN(C(=O)c3c(C)noc3C)[C@@H]3C4CCN(CC4)[C@@H]32)cc1 | -8.25% (inactive) | – | – |
| Cc1cccc(-n2ncc(C(=O)N3CCC(C)CC3)c2C2CCN(C(=O)OC(C)(C)C)CC2)c1 | 29.1% (inactive) | – | – |
| O=C(CN1CC2CC(C1)[C@H]1CCCC(=O)N1C2)N1CCN(c2ccccn2)CC1 (stereo partly specified) | -18.1% (inactive) | – | – |
| Cc1nn(CC(=O)O)c(=O)c2nc(C(C)C)sc12 | – | inactive | – |

| Compound | activity, negative = inhibition | outcome | Potency |
| --- | --- | --- | --- |
| COCCNc1ncccc1-c1noc([C@@H]2CCCN2Cc2ccc3c(c2)OCO3)n1 | – | inactive | – |
| O=C(CCc1conc1-c1ccccc1F)NCc1cccc(C(F)(F)F)c1 | -8.13% (inactive) | – | – |
| CN1C(=O)CC[C@]2(C(=O)NCC3CCCCC3)CCCC[C@@H]12 | 6.63% (inactive) | – | – |
| CCOc1ccc2c(n1)CCN(C(=O)C(C)C)C2 | 7.45% (inactive) | – | – |
| COc1ccc(CCNC(=O)c2nn(C)c3c2CSc2ccccc2-3)cc1OC | -1.26% (inactive) | – | – |
| COCCNC(=O)c1ccc(OC2CCN(C/C=C/c3ccco3)CC2)c(Cl)c1 | -29.3% (inactive) | – | – |
| Cn1ccnc1CNC(=O)C[C@@H]1C[C@H]2O[C@H](CNC(=O)NCc3ccccc3)[C@@H](O)[C@H]2O1 | 28.4% (inactive) | – | – |
| CN(C)c1ccc2ncc(Nc3ccccc3F)n2n1 | -14.7% [at 44.1 µM] (inactive) | – | – |
| CC1=C[C@@H](CNC(=O)CCC(=O)O)[C@H](C(C)C)C[C@H]1Cc1nc2ccccc2n1C | – | inactive [at 44.1 µM] | – |
| O=C(c1ccc(C(F)(F)F)cc1)N1CCn2c(nn(-c3cccc(Cl)c3)c2=O)C1 | -12.9% (inactive) | – | – |
| O=c1[nH]c(C2CCCN(Cc3ccccn3)C2)nn1-c1ccc(Cl)cc1 (stereo unspecified) | – | – | 1.41 µM (active) |
| COc1ccc(C2CC(=O)N(Cc3ccccc3C)c3c2c(C)nn3-c2nc(C)cc(C)n2)c(OC)c1 (stereo unspecified) | – | – | 10 µM (active) |
| Cc1noc(C)c1-c1cc2cc(CNC3CCOCC3)oc2c(NC2CCN(C)CC2)n1 | -7.72% [at 44.1 µM] (inactive) | – | – |
| COc1ccc(C(C(=O)O)N2CCCN(c3ccc(F)cc3)CC2)cc1F (stereo unspecified) | -9.93% (inactive) | – | – |
| CC(=O)N1CCN(c2ccc3nnc(-c4ccc(C)cn4)n3n2)CC1 | -4.27% [at 44.1 µM] (inactive) | – | – |
| CCOc1ccc2c(n1)CCN(C(=O)c1ccccc1C)C2 | 23.4% (inactive) | – | – |
| CC(C)(C)OC(=O)N1CCC(c2c(C(=O)N3CCN(c4cccc(Cl)c4)CC3)cnn2-c2cccc(Cl)c2)CC1 | – | – | 7.08 µM (active) |
| Cc1nc(-c2ccc(Cl)cc2)n(Cc2cc(F)cc(F)c2)c(=O)c1CCO | -10.6% (inactive) | – | – |
| Oc1ccccc1CN1CCC(O)(c2csc(CN3CCN(c4ccccn4)CC3)n2)CC1 | – | – | 7.94 µM (active) |
| Cc1cnc(CCNC(=O)c2cn(C)cn2)n1C1CC1 | -21% (inactive) | – | – |
| CC1(C)[C@H](Cc2cc(-c3ccccc3)on2)C[C@@H]1NCC1CC1 | – | – | 12.6 µM (active) |
| CC(=O)NCC1Cn2cccc2CN1Cc1ccccc1 (stereo unspecified) | – | inactive | – |
| CCOC(=O)C1(Cc2ccc(F)cc2F)CCCN(Cc2cccc(OC)c2O)C1 (stereo unspecified) | – | – | 3.16 µM (active) |
| CN1CCCN(S(=O)(=O)c2ccccc2)CCC(=O)NCC1 | 25.3% (inactive) | – | – |
| O=C(CN1C(=O)C(c2ccccc2)=NC12CCCC2)N1CCN(c2ccccc2)CC1 | 32.9% (inactive) | – | – |
